# From the supplement of paper PMC6607015
# Counter-ions that a name gives are not always drawn.
# How the values were obtained:
# Details in all cases: compound concentration in added solution (µM; 5 µl added to 20 µl cells): 10; 18 h
# A431 [1] = test: LBPA endosome anti-LBPA integrated intensity (sum per cell), Z-score; higher = more LBPA staining
# In short: (§1)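 Reported values are Z-scores from AcuityXpress normalisation of per-cell integrated LBPA or filipin staining. HeLa MZ or A431 cells (3,500/well in 20 µl) were seeded onto 5 µl of 10 µM compound solution in duplicate 384-well plates, incubated 18 h, fixed in 4% PFA, stained and imaged at 20×. MetaXpress segmentation measured the intensity over the whole cell or within LBPA endosomes.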
# HeLa MZ [2] = test: as above
# In short: as §1
# A431 [3] = test: whole-cell filipin (free cholesterol) integrated intensity, Z-score; higher = more cholesterol staining
# In short: as §1
# HeLa MZ [4] = test: as above
# In short: as §1
# A431 [5] = test: filipin (cholesterol) integrated intensity within LBPA endosomes, Z-score; higher = more cholesterol in LBPA endosomes
# In short: as §1
# HeLa MZ [6] = test: as above
# In short: as §1
SMILES,LBPA endosome anti-LBPA integrated intensity (z-score) (A431 [1]),LBPA endosome anti-LBPA integrated intensity (z-score) (HeLa MZ [2]),whole-cell filipin (z-score) (A431 [3]),whole-cell filipin (z-score) (HeLa MZ [4]),filipin (z-score) (A431 [5]),filipin (z-score) (HeLa MZ [6])
NCCc1cc[nH]n1 [Betazole hydrochloride],-0.528,0.0261,-0.472,-0.657,-0.476,-0.51
O=C(CCCCC(=O)Nc1c(I)cc(I)c(C(=O)O)c1I)Nc1c(I)cc(I)c(C(=O)O)c1I [Iodipamide],-0.326,-0.366,-0.456,-0.377,-0.385,-0.472
CC1COc2c(N3CCN(C)CC3)c(F)cc3c(=O)c(C(=O)O)cn1c23 (stereo unspecified) [Ofloxacin],-0.519,-0.166,-0.939,0.125,-0.532,-0.106
O=C(O)c1cn(C2CC2)c2cc(N3CCNCC3)c(F)cc2c1=O [Ciprofloxacin hydrochloride hydrate],-0.633,-0.847,-0.925,-0.971,-0.579,-0.519
CC1=C(/C=C/C(C)=C/C=C/C(C)=C/C(=O)O)C(C)(C)CCC1 [Retinoic acid],-0.177,-0.508,-0.103,-0.698,-0.286,-0.43
CNS(=O)(=O)Cc1ccc2[nH]cc(CCN(C)C)c2c1 [Sumatriptan succinate],-0.406,0.265,-0.574,-0.339,-0.423,-0.484
COc1ccc(C(=O)c2ccccc2O)c(O)c1 [Dioxybenzone],-0.417,0.711,-0.27,0.232,-0.379,-0.234
Cc1cccc(C)c1OCC(C)N (stereo unspecified) [Mexiletine hydrochloride],-0.572,-0.935,-0.883,-0.901,-0.495,-0.576
CN1C(C(=O)Nc2ccccn2)=C(O)c2ccccc2S1(=O)=O [Piroxicam],-0.541,-0.331,-0.896,-1.08,-0.561,-0.694
CN(C)CCC=C1c2ccccc2CCc2ccccc21 [Amitryptiline hydrochloride],2.23,1.04,1.41,0.0305,2.47,1.81
COC1=CC(=O)C[C@@H](C)[C@]12Oc1c(Cl)c(OC)cc(OC)c1C2=O [Griseofulvin],-0.41,-0.867,-0.73,-1.73,-0.468,-0.516
CCOC(=O)/C=C(C)/C=C/C=C(C)/C=C/c1c(C)cc(OC)c(C)c1C [Etretinate],-0.297,0.358,0.197,-0.112,-0.399,-0.321
Cc1c(NC(=O)c2cccnc2)c(=O)n(-c2ccccc2)n1C [Nifenazone],-0.531,-0.887,-0.738,-0.647,-0.626,-0.754
Nc1ncnc2c1ncn2C1OC(COP(=O)(O)O)C(O)C1O (stereo unspecified) [Adenosine 5'-monophosphate monohydrate],-0.591,0.12,-0.666,0.0121,-0.493,-0.612
CCC(=O)OCC(=O)[C@@]1(OC(=O)CC)[C@@H](C)C[C@H]2[C@@H]3CCC4=CC(=O)C=C[C@]4(C)[C@@]3(Cl)[C@@H](O)C[C@@]21C [Beclomethasone dipropionate],-0.15,0.711,0.251,-0.00746,-0.116,0.00681
CCN(CC)C(=O)/C(C#N)=C/c1cc(O)c(O)c([N+](=O)[O-])c1 [Entacapone],-0.554,-0.84,-0.719,0.0172,-0.479,-0.52
COc1cnc(NS(=O)(=O)c2ccc(N)cc2)nc1 [Sulfameter],-0.428,-0.0725,-0.426,-0.359,-0.447,-0.542
CC(=O)N[C@@H](CS)C(=O)O [Acetylcysteine],-0.477,-0.307,-0.0556,-0.751,-0.4,-0.456
CC(=O)S[C@@H]1CC2=CC(=O)CC[C@]2(C)[C@H]2CC[C@@]3(C)[C@@H](CC[C@@]34CCC(=O)O4)[C@H]12 [Spironolactone],-0.583,-0.535,-0.744,-0.849,-0.526,-0.689
CC(=O)OCC(=O)[C@@]1(O)CC[C@H]2[C@@H]3CCC4=CC(=O)CC[C@]4(C)[C@@]3(F)[C@@H](O)C[C@@]21C [Fludrocortisone acetate],-0.127,-0.216,-0.382,-0.957,-0.321,-0.564
CC[C@H](C)C(=O)O[C@H]1C[C@@H](C)C=C2C=C[C@H](C)[C@H](CC[C@@H]3C[C@@H](O)CC(=O)O3)[C@H]21 [Lovastatin],-0.976,-1.31,-0.714,-0.104,-0.696,0.121
CC(C)CC(=O)N[C@H](C(=O)N[C@H](C(=O)N[C@@H](CC(C)C)[C@@H](O)CC(=O)N[C@@H](C)C(=O)N[C@@H](CC(C)C)[C@@H](O)CC(=O)O)C(C)C)C(C)C [Pepstatin A],-0.604,-1.38,-0.841,-0.484,-0.569,-0.589
COc1ccc(C2CNC(=O)C2)cc1OC1CCCC1 (stereo unspecified) [Rolipram],-0.493,-0.432,-0.586,-0.445,-0.453,-0.525
O=C1CCC(N2C(=O)c3ccccc3C2=O)C(=O)N1 (stereo unspecified) [Thalidomide],-0.476,-0.403,-0.887,-1.09,-0.544,-0.68
O=C(O)c1cn(-c2ccc(F)cc2)c2cc(N3CCNCC3)c(F)cc2c1=O [Sarafloxacin],-0.35,-0.0848,0.000583,-0.426,-0.428,-0.434
Nc1ccc(S(N)(=O)=O)cc1 [Sulfanilamide],-0.59,-0.84,-0.27,0.397,-0.496,-0.373
